From PubChem BioAssay AID1159580 (chemical genetic matrix, 2015)
Screen size: about 5,500 compounds; about 2,000 (36%) were called active. About 18% were inconclusive and are not listed. Rule as the data show it: active = normalized growth mostly below about 0.91 (no sharp cut-off); inconclusive = no clear call, values can overlap the other calls; inactive = mostly above about 0.92. The list shows a part of the results.

Test: chemical genetic growth profiling, strain panel (AID 1159580);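 also: tested at 20 µM; growth read once vehicle control cultures reached saturation at 30 °C; 1 = growth at the plate median or of vehicle wells; lower values mean less growth of the strain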
Conditions: growth OD

Measured: normalized growth

COc1ccc2c(c1)CCC1C2CCC2(C)C1C[C@@H](O)C2O (stereo not given in full)
inactive: S. cerevisiae deletion strains, locus YAL013W, strain DEP1, active compounds read low 1 | S. cerevisiae deletion strains, locus YAL021C, strain ccr4, active compounds read low 0.947 | S. cerevisiae deletion strains, locus YAL030W, strain snc1, active compounds read low 1 | S. cerevisiae deletion strains, locus YBL061C, strain skt5, active compounds read low 1 | S. cerevisiae deletion strains, locus YBR009C, strain hhf1, active compounds read low 0.917 | S. cerevisiae deletion strains, locus YBR021W, strain FUR4, active compounds read low 1.08 | S. cerevisiae deletion strains, locus YBR023C, strain chs3, active compounds read low 0.988 | S. cerevisiae deletion strains, locus YBR171W, strain sec66, active compounds read low 0.983 | S. cerevisiae deletion strains, locus YBR229C, strain ROT2, active compounds read low 1.02 | S. cerevisiae deletion strains, locus YBR231C, strain swc5, active compounds read low 1.01 | S. cerevisiae deletion strains, locus YBR279W, strain paf1, active compounds read low 0.992 | S. cerevisiae deletion strains, locus YCL011C, strain gbp2, active compounds read low 0.977 | S. cerevisiae deletion strains, locus YCL016C, strain dcc1, active compounds read low 0.949 | S. cerevisiae deletion strains, locus YCL029C, strain bik1, active compounds read low 0.993 | S. cerevisiae deletion strains, locus YCL061C, strain MRC1, active compounds read low 0.985 | S. cerevisiae deletion strains, locus YCL069W, strain vba3, active compounds read low 1 | S. cerevisiae deletion strains, locus YCR088W, strain abp1, active compounds read low 0.998 | S. cerevisiae deletion strains, locus YDL005C, strain med2, active compounds read low 1.01 | S. cerevisiae deletion strains, locus YDL035C, strain GPR1, active compounds read low 0.962 | S. cerevisiae deletion strains, locus YDL040C, strain nat1, active compounds read low 0.993 | S. cerevisiae deletion strains, locus YDL074C, strain BRE1, active compounds read low 0.95 | S. cerevisiae deletion strains, locus YDL101C, strain DUN1, active compounds read low 1.02 | S. cerevisiae deletion strains, locus YDL134C, strain PPH21, active compounds read low 0.952 | S. cerevisiae deletion strains, locus YDL185W, strain tfp1, active compounds read low 0.992 | S. cerevisiae deletion strains, locus YDL192W, strain arf1, active compounds read low 0.997 | S. cerevisiae deletion strains, locus YDR001C, strain nth1, active compounds read low 1.01 | S. cerevisiae deletion strains, locus YDR069C, strain doa4, active compounds read low 0.992 | S. cerevisiae deletion strains, locus YDR101C, strain arx1, active compounds read low 0.987 | S. cerevisiae deletion strains, locus YDR137W, strain rgp1, active compounds read low 0.854 | S. cerevisiae deletion strains, locus YDR150W, strain NUM1, active compounds read low 1.01 | S. cerevisiae deletion strains, locus YDR159W, strain sac3, active compounds read low 0.966 | S. cerevisiae deletion strains, locus YDR162C, strain NBP2, active compounds read low 0.978 | S. cerevisiae deletion strains, locus YDR195W, strain ref2 1.1 | S. cerevisiae deletion strains, locus YDR297W, strain sur2, active compounds read low 1 | S. cerevisiae deletion strains, locus YDR318W, strain mcm21, active compounds read low 0.991 | S. cerevisiae deletion strains, locus YDR334W, strain swr1, active compounds read low 1 | S. cerevisiae deletion strains, locus YDR335W, strain msn5, active compounds read low 0.997 | S. cerevisiae deletion strains, locus YDR388W, active compounds read low 0.99 | S. cerevisiae deletion strains, locus YDR502C, strain sam2, active compounds read low 0.997 | S. cerevisiae deletion strains, locus YEL003W, strain gim4, active compounds read low 0.992 | S. cerevisiae deletion strains, locus YEL037C, strain rad23, active compounds read low 1 | S. cerevisiae deletion strains, locus YEL061C, strain CIN8 (second series), active compounds read low 1.01 | S. cerevisiae deletion strains, locus YEL061C, strain CIN8, active compounds read low 1.01 | S. cerevisiae deletion strains, locus YER015W, strain faa2, active compounds read low 0.996 | S. cerevisiae deletion strains, locus YER016W, strain bim1, active compounds read low 0.979 | S. cerevisiae deletion strains, locus YER110C, active compounds read low 0.983 | S. cerevisiae deletion strains, locus YER111C, strain swi4, active compounds read low 0.984 | S. cerevisiae deletion strains, locus YER155C, strain BEM2, active compounds read low 1.02 | S. cerevisiae deletion strains, locus YER167W, strain BCK2, active compounds read low 0.999 | S. cerevisiae deletion strains, locus YFR010W, strain ubp6, active compounds read low 1 | S. cerevisiae deletion strains, locus YGL078C, strain dbp3, active compounds read low 0.997 | S. cerevisiae deletion strains, locus YGL086W, strain mad1, active compounds read low 0.991 | S. cerevisiae deletion strains, locus YGL167C, strain pmr1, active compounds read low 1 | S. cerevisiae deletion strains, locus YGL173C, strain kem1, active compounds read low 0.949 | S. cerevisiae deletion strains, locus YGL227W, strain vid30, active compounds read low 1 | S. cerevisiae deletion strains, locus YGL240W, strain doc1, active compounds read low 0.944 | S. cerevisiae deletion strains, locus YGL248W, strain PDE1, active compounds read low 1 | S. cerevisiae deletion strains, locus YGR135W, strain pre9, active compounds read low 0.961 | S. cerevisiae deletion strains, locus YGR252W, strain gcn5, active compounds read low 0.774 | S. cerevisiae deletion strains, locus YHR013C, strain ard1, active compounds read low 0.906 | S. cerevisiae deletion strains, locus YHR027C, strain rpn1, active compounds read low 1.01 | S. cerevisiae deletion strains, locus YHR030C, strain SLT2, active compounds read low 1.01 | S. cerevisiae deletion strains, locus YHR079C, strain IRE1 (second series), active compounds read low 0.992 | S. cerevisiae deletion strains, locus YHR094C, strain hxt1, active compounds read low 0.992 | S. cerevisiae deletion strains, locus YHR129C, strain ARP1, active compounds read low 1.01 | S. cerevisiae deletion strains, locus YHR142W, strain chs7, active compounds read low 0.925 | S. cerevisiae deletion strains, locus YHR200W, strain rpn10, active compounds read low 0.993 | S. cerevisiae deletion strains, locus YIL066C, strain RNR3, active compounds read low 0.98 | S. cerevisiae deletion strains, locus YIL073C, strain SPO22, active compounds read low 0.91 | S. cerevisiae deletion strains, locus YIL125W, strain kgd1, active compounds read low 1 | S. cerevisiae deletion strains, locus YIR030C, strain dcg1, active compounds read low 0.991 | S. cerevisiae deletion strains, locus YJL092W, strain hpr5, active compounds read low 0.998 | S. cerevisiae deletion strains, locus YJL095W, strain BCK1 (second series), active compounds read low 0.981 | S. cerevisiae deletion strains, locus YJL095W, strain BCK1, active compounds read low 0.944 | S. cerevisiae deletion strains, locus YJL115W, strain asf1, active compounds read low 0.995 | S. cerevisiae deletion strains, locus YJL129C, strain trk1, active compounds read low 0.915 | S. cerevisiae deletion strains, locus YJL134W, strain LCB3, active compounds read low 1.02 | S. cerevisiae deletion strains, locus YJL154C, strain vps35, active compounds read low 1.02 | S. cerevisiae deletion strains, locus YJL168C, strain set2, active compounds read low 0.994 | S. cerevisiae deletion strains, locus YJL187C, strain SWE1 (second series), active compounds read low 1 | S. cerevisiae deletion strains, locus YJL187C, strain SWE1, active compounds read low 0.991 | S. cerevisiae deletion strains, locus YJR043C, strain POL32, active compounds read low 0.999 | S. cerevisiae deletion strains, locus YJR075W, strain HOC1, active compounds read low 0.982 | S. cerevisiae deletion strains, locus YKL009W, strain mrt4, active compounds read low 0.948 | S. cerevisiae deletion strains, locus YKL068W, active compounds read low 1 | S. cerevisiae deletion strains, locus YKL085W, strain MDH1 (second series), active compounds read low 0.997 | S. cerevisiae deletion strains, locus YKL085W, strain MDH1, active compounds read low 0.997 | S. cerevisiae deletion strains, locus YKL160W, strain elf1, active compounds read low 0.958 | S. cerevisiae deletion strains, locus YKL190W, strain CNB1, active compounds read low 1.01 | S. cerevisiae deletion strains, locus YKR001C, strain vps1, active compounds read low 0.956 | S. cerevisiae deletion strains, locus YKR026C, strain gcn3, active compounds read low 0.994 | S. cerevisiae deletion strains, locus YKR091W, strain srl3, active compounds read low 0.997 | S. cerevisiae deletion strains, locus YLL001W, strain dnm1, active compounds read low 0.966 | S. cerevisiae deletion strains, locus YLL026W, active compounds read low 0.974 | S. cerevisiae deletion strains, locus YLL041C, strain sdh2, active compounds read low 0.982 | S. cerevisiae deletion strains, locus YLR027C, strain aat2, active compounds read low 0.974 | S. cerevisiae deletion strains, locus YLR039C, strain RIC1, active compounds read low 0.947 | S. cerevisiae deletion strains, locus YLR058C, strain SHM2, active compounds read low 1 | S. cerevisiae deletion strains, locus YLR102C, strain apc9, active compounds read low 0.99 | S. cerevisiae deletion strains, locus YLR221C, strain rsa3, active compounds read low 0.929 | S. cerevisiae deletion strains, locus YLR258W, strain gsy2, active compounds read low 0.965 | S. cerevisiae deletion strains, locus YLR262C, strain YPT6, active compounds read low 0.943 | S. cerevisiae deletion strains, locus YLR268W, strain sec22, active compounds read low 0.973 | S. cerevisiae deletion strains, locus YLR330W, strain CHS5, active compounds read low 1.01 | S. cerevisiae deletion strains, locus YLR342W, strain FKS1 (second series), active compounds read low 0.912 | S. cerevisiae deletion strains, locus YLR342W, strain FKS1, active compounds read low 0.947 | S. cerevisiae deletion strains, locus YLR357W, strain rsc2, active compounds read low 0.987 | S. cerevisiae deletion strains, locus YLR370C, strain arc18, active compounds read low 1 | S. cerevisiae deletion strains, locus YLR371W, strain rom2, active compounds read low 0.985 | S. cerevisiae deletion strains, locus YLR384C, strain iki3, active compounds read low 1.01 | S. cerevisiae deletion strains, locus YLR418C, strain cdc73, active compounds read low 0.894 | S. cerevisiae deletion strains, locus YML016C, strain PPZ1, active compounds read low 1.01 | S. cerevisiae deletion strains, locus YML032C, strain rad52, active compounds read low 0.972 | S. cerevisiae deletion strains, locus YML120C, strain ndi1, active compounds read low 0.998 | S. cerevisiae deletion strains, locus YML124C, strain tub3, active compounds read low 0.998 | S. cerevisiae deletion strains, locus YMR058W, strain fet3, active compounds read low 0.968 | S. cerevisiae deletion strains, locus YMR078C, strain ctf18, active compounds read low 0.992 | S. cerevisiae deletion strains, locus YMR125W, strain sto1, active compounds read low 1.01 | S. cerevisiae deletion strains, locus YMR129W, active compounds read low 1.01 | S. cerevisiae deletion strains, locus YMR205C, strain PFK2, active compounds read low 0.964 | S. cerevisiae deletion strains, locus YMR223W, strain ubp8, active compounds read low 0.965 | S. cerevisiae deletion strains, locus YMR231W, strain pep5, active compounds read low 0.998 | S. cerevisiae deletion strains, locus YMR307W, strain GAS1, active compounds read low 0.782 | S. cerevisiae deletion strains, locus YNL067W, strain RPL9B, active compounds read low 0.979 | S. cerevisiae deletion strains, locus YNL128W, strain TEP1, active compounds read low 0.992 | S. cerevisiae deletion strains, locus YNL209W, strain ssb2, active compounds read low 1 | S. cerevisiae deletion strains, locus YNL233W, strain BNI4, active compounds read low 0.989 | S. cerevisiae deletion strains, locus YNL248C, strain rpa49, active compounds read low 0.979 | S. cerevisiae deletion strains, locus YNL250W, strain rad50, active compounds read low 0.983 | S. cerevisiae deletion strains, locus YNL271C, strain bni1, active compounds read low 0.983 | S. cerevisiae deletion strains, locus YNL298W, strain CLA4, active compounds read low 0.966 | S. cerevisiae deletion strains, locus YNL307C, strain MCK1, active compounds read low 0.967 | S. cerevisiae deletion strains, locus YNL322C, strain KRE1 (second series), active compounds read low 1.01 | S. cerevisiae deletion strains, locus YNR049C, strain mso1, active compounds read low 1.01 | S. cerevisiae deletion strains, locus YNR052C, strain pop2, active compounds read low 0.987 | S. cerevisiae deletion strains, locus YOL006C, strain TOP1, active compounds read low 0.902 | S. cerevisiae deletion strains, locus YOL012C, strain htz1 0.926 | S. cerevisiae deletion strains, locus YOL147C, strain pex11, active compounds read low 1 | S. cerevisiae deletion strains, locus YOR001W, strain rrp6, active compounds read low 0.986 | S. cerevisiae deletion strains, locus YOR061W, strain CKA2, active compounds read low 1.01 | S. cerevisiae deletion strains, locus YOR069W, strain VPS5, active compounds read low 1.01 | S. cerevisiae deletion strains, locus YOR070C, strain gyp1, active compounds read low 0.998 | S. cerevisiae deletion strains, locus YOR080W, strain dia2, active compounds read low 1 | S. cerevisiae deletion strains, locus YOR083W, strain WHI5, active compounds read low 0.914 | S. cerevisiae deletion strains, locus YOR106W, strain vam3, active compounds read low 0.916 | S. cerevisiae deletion strains, locus YOR136W, strain idh2, active compounds read low 0.997 | S. cerevisiae deletion strains, locus YOR144C, strain elg1, active compounds read low 0.995 | S. cerevisiae deletion strains, locus YOR184W, strain ser1, active compounds read low 0.945 | S. cerevisiae deletion strains, locus YOR265W, strain rbl2, active compounds read low 0.999 | S. cerevisiae deletion strains, locus YOR270C, strain vph1, active compounds read low 1.11 | S. cerevisiae deletion strains, locus YOR290C, strain snf2, active compounds read low 0.94 | S. cerevisiae deletion strains, locus YOR316C, strain cot1, active compounds read low 0.991 | S. cerevisiae deletion strains, locus YPL051W, strain arl3, active compounds read low 0.941 | S. cerevisiae deletion strains, locus YPL078C, strain atp4, active compounds read low 0.929 | S. cerevisiae deletion strains, locus YPL106C, strain sse1, active compounds read low 1.03 | S. cerevisiae deletion strains, locus YPL240C, strain hsp82, active compounds read low 1.01 | S. cerevisiae deletion strains, locus YPR119W, strain clb2, active compounds read low 0.991 | S. cerevisiae deletion strains, locus YPR141C, strain kar3, active compounds read low 0.993 | S. cerevisiae deletion strains, locus YPR163C, strain tif3, active compounds read low 0.985 | S. cerevisiae deletion strains, locus YPR167C, strain met16, active compounds read low 0.991 | S. cerevisiae deletion strains, strain wtn01, active compounds read low 0.978 | S. cerevisiae strains, strain wild type, active compounds read low 1.01
active: S. cerevisiae deletion strains, locus YAL026C, strain drs2, active compounds read low 0.83 | S. cerevisiae deletion strains, locus YDR392W, strain spt3, active compounds read low 0.685 | S. cerevisiae deletion strains, locus YER155C, strain BEM2 (second series), active compounds read low 0.715 | S. cerevisiae deletion strains, locus YGL253W, strain hxk2, active compounds read low 0.903 | S. cerevisiae deletion strains, locus YJL164C, strain tpk1, active compounds read low 0.907 | S. cerevisiae deletion strains, locus YLR262C, strain YPT6 (second series), active compounds read low 0.755 | S. cerevisiae deletion strains, locus YLR320W, strain mms22, active compounds read low 0.876 | S. cerevisiae deletion strains, locus YNL071W, strain lat1, active compounds read low 0.833
